Rows were chosen to be rich in hits. Some 1.2% of all compounds tested hit in one or more screens of this group.
Pin1 inhibitor: qHTS Assay to Find Inhibitors of Pin1 | Peptidyl-prolyl cis-trans isomerase NIMA-interacting 1 (Homo sapiens), Q13526 | Pin1 FP peptide displacement, HiFluor488, 10 min | Potency, µM (doses to about 115 µM), for inactives: at the highest dose activity, negative = inhibition, usual class: inhibitors | hit rate 0.009% among 390,000; active means well fitted inhibition curve with a large enough effect in the polarisation, with a control signal flat, not every such curve was filed as active; inconclusive means small, poorly fitted or top-dose-only effect, or effect the other way, or a change in a side signal; inactive means no such curve, though single readings can be large or run the other way; the % refers to the polarisation; further: potency means the concentration at half of the fitted maximal effect
Target sequence (Q13526 whole entry, looked up): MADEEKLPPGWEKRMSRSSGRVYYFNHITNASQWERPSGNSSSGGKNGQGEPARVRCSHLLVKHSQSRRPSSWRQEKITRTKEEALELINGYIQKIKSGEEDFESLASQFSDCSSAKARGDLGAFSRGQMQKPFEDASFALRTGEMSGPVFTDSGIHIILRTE
KAT2A inh: qHTS Assay for Inhibitors of GCN5L2. Histone acetyltransferase KAT2A (Homo sapiens), Q92830. GCN5L2 HAT assay, ThioGlo1 CoA-SH fluorescence. Potency, µM (highest dose often 58.9 µM), for the others: top-dose activity change, negative = inhibition, usual class: inhibitors. hit rate 0.21% among 390,000; further: potency means the concentration at half of the fitted maximal effect
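Free CoA generated was detected with ThioGlo1 (50uM) fluorescence at Ex340nm/Em540nm, read immediately and after 20 min at room temperature. Enzyme, 20 nM in HEPES pH 7.5 buffer, saw compounds 15 min before adding 75uM H3(1-25) peptide and 70uM acetyl-CoA.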
PI4K2A block: qHTS for small molecular inhibitors of PI4K2A. hit rate 0.13% among 420,000. purified PI4K2A, ADP-Glo luminescence, 1 h; stronger effect = lower value. activity change, negative = inhibition, % at 76.9 µM. Phosphatidylinositol 4-kinase type 2-alpha (Homo sapiens), Q9BTU6; in the data active means activity change below about -50%; inconclusive means mostly about -30% to -49%;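 further: -100% = wells without enzyme as full effect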
Target sequence (Q9BTU6 whole entry, looked up): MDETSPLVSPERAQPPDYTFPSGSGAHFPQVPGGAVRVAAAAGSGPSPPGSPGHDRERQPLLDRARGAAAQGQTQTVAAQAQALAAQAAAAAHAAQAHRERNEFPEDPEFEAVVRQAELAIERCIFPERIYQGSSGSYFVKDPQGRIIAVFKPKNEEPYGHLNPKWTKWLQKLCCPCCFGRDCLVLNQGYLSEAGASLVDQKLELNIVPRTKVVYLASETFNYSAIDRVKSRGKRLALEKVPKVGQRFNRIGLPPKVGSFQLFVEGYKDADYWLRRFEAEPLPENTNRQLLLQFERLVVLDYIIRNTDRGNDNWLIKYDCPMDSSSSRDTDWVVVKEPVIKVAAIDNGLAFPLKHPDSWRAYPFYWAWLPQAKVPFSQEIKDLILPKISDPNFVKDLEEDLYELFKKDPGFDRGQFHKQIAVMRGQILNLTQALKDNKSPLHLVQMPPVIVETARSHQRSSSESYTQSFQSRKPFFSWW
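ADP-Glo luminescence measured ADP generated by PI4K2A enzyme (4 ug/mL before mixing) with 1.2 mM PI substrate (pre-mix) and 300 microM ATP (pre-mix). Tris pH7.5 buffer with MgCl2, Triton X-100; 1 h reaction at ambient temperature.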
Tb PGK inh: qHTS Assay to Find Inhibitors of Phosphoglycerate Kinase; PGK/GAPDH coupled, Kinase-Glo luminescence, 60 min; Potency, µM (doses to about 57.5 µM), for the others: at the highest dose activity change, negative = inhibition, most hits filed as inhibitors; hit rate 0.043% among 380,000; AID 602233, 2012; further: potency means the concentration at half of the fitted maximal effect; nearly all actives have a fitted effect of over 60% in size
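Luminescent ATP detection (Kinase-Glo Plus) follows a 60-minute room-temperature incubation, with wells lacking PGK as controls. Buffer: 100 mM TEA (pH 7.6), 5 mM MgCl2, 0.01% Tween-20. Coupling enzyme GAPDH (100 nM final) supplies unstable 1,3-BPG in-well.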
RGS12 GoLoco inh: qHTS Assay for Inhibitors of RGS12 GoLoco Motif Activity (Red Fluorophore). hit rate 0.44% among 230,000. Potency, µM (highest dose often 61.6 µM), for the others: top-dose activity, negative = inhibition, actives largely listed as inhibitors. Gai1:RGS12 GoLoco peptide FP, rhodamine, 10 min; active means well fitted inhibition curve with a large enough effect, not every such curve was filed as active; inactive means no such curve, though single readings can be large or run the other way; further: potency means the concentration at half of the fitted maximal effect; nearly all actives have a fitted effect of over 30% in size
PI5P4K alpha inh: qHTS for Inhibitors of phosphatidylinositol 5-phosphate 4-kinase (PI5P4K); hit rate 1.2% among 330,000; Phosphatidylinositol 5-phosphate 4-kinase type-2 alpha (Homo sapiens), P48426; max response, %; AID 652105, 2013; PI5P4Kalpha enzyme, ADP-Glo luminescence, 60 min; stronger effect = lower value; active means max response of -50% or lower; inconclusive means between -30% and -50%; inactive means -30% or higher; further: value at the top dose of about 77 µM
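Reactions run in 0.038 M HEPES pH 7.4, 0.28 mM EGTA, 0.1% CHAPS and 5% DMSO, with PI5P4Kalpha, substrate, compound and 5 microM ATP final, one hour at room temperature. Readout is ADP-Glo luminescence.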
An asterisk follows results filed as active; i = inactive; ? = inconclusive; nt = not tested or not shown; ! = repeats disagree. Unless noted, the call rests on the fitted dose curve; in most records, active means well fitted curve in the direction sought with a large enough effect; inconclusive means small, poorly fitted or top-dose-only effect, or another doubt; inactive means no such curve, though single readings can be large; an effect the other way counts as inactive or inconclusive. Unless noted, on the % scale 0 is the no-effect control and ±100 the full control effect.

SMILES	Pin1 inhibitor	KAT2A inh	PI4K2A block	Tb PGK inh	RGS12 GoLoco inh	PI5P4K alpha inh
O=C(c1ccccc1O)N1CCOCC1	-4%	6%	5	-16%	3%	2
CCc1c(C)nc2nncn2c1Nc1ccc(C(C)C)cc1	0%	0%	-2	-2%	nt	nt
Cc1ccc(Cl)cc1Nc1nc(N2CCOCC2)nc(N2CCOCC2)n1	-1%	-15%	-4	-7%	nt	4
Nc1nc(N)c(N=Nc2ccc(S(N)(=O)=O)cc2)c(=O)[nH]1	-4%	-11%	-13	i	-1%	-62*
O=C1NC(=S)S/C1=C\c1coc2ccc(O)cc2c1=O	8%	-6%	-26	-11%	40%	-100*
Cc1sc2nc(SCC(=O)Nc3cccc(C(=O)O)c3)[nH]c(=O)c2c1C	1%	-7%	-14	-3%	nt	-73*
CC(C)Sc1nc2ccccc2n1CC(N)=O	4%	1%	1	-5%	11%	2
CCNC(=O)CSc1nc2sccc2c(=O)n1-c1ccccc1	-2%	-17%	3	-1%	nt	?
Cc1ccc(CN2C(=O)C(Cc3ccccc3)Nc3ncnc(N4CCCCC4)c32)cc1 (stereo unspecified)	42%	-8%	2	5%	nt	-7
CC(=O)NC(O)C(=O)c1ccco1 (stereo unspecified)	?	2%	3	-8%	11%	nt
O=C(CSc1nnc([C@@H]2CCCN2)o1)c1ccc(Cl)cc1	0%	-2%	2	i	9%	?
CCN1CCN(Cc2ccc(NC(=O)c3cc(NC(=O)c4cncc(-c5cccs5)c4)cc(OC)c3)cc2C(F)(F)F)CC1	24%	-22%	-3	3%	nt	-67*!
O=C(N/N=C\c1ccc(CN(Cc2ccc(Cl)cc2)S(=O)(=O)c2ccccc2)o1)C(=O)Nc1ccc(F)cc1	27%	-1%	-1	-8%	12%	-16
COc1cc(C(=O)NCCSc2ccccc2)cc(OC)c1OC	-8%	-2%	-6	-1%	nt	-1
COc1ccccc1C(=O)Nc1nnc(SCC(=O)Nc2ccc3c(c2)oc2ccccc23)s1	35%	-5%	-5	i	9%	-7
O=C1C=CC2=C3c4cc(O)c(O)cc4C[C@@]3(O)COC2=C1	nt	nt	nt	nt	0.35µM*	nt
CN(C)NC1=CC(=[N+]2CCCC2)CC(C)(C)C1	4%	-8%	-1	0%	-14%	-5
COc1ccc(N=Nc2[nH]c3ccc(C)cc3c2O)cc1	5%	2%	4	-4%	3.2µM*	-5
C/C(=C\C(=O)c1ccccc1)Nc1ccc(O)cc1	26%	-5%	-54*	-4%	-4%	-2
Oc1ccc(/C=N/Nc2ncnc3nc[nH]c23)cc1	17%	-23%	-52*	?	6%	-66*
COc1cccc(OCCOc2ccc(/C=C3/SC(=S)NC3=O)cc2)c1	49%	-3%	-8	-20%	nt	-85*
C=CCn1c(NC(=O)c2ccccc2)nc2ccccc21	-2%	?	-7	i	nt	7
N#Cc1c(N)nc2c3c(sc(=N)c2c1N)NC(=O)CC3c1ccccc1 (stereo unspecified)	?	-2%	-4	-1%	5%	-87*
Cc1nc(C)c(-c2csc(Nc3ccc(C(=O)O)c(O)c3)n2)s1	?	-1%	0	0%	nt	-72*
O=C(COc1ccccc1)N/N=C/c1ccc([N+](=O)[O-])o1	-15%	-5%	-9	-13%	-1%	-55*
SMILES	Pin1 inhibitor	KAT2A inh	PI4K2A block	Tb PGK inh	RGS12 GoLoco inh	PI5P4K alpha inh
COc1cc(OC)cc(C(=O)Nc2nnc(NC(=S)Nc3ccccc3)s2)c1	144%	-11%	-5	-4%	6%	-55*
CCn1ccc(=N)cc1	1%	2%	-2	-3%	-11%	1
CC[n+]1ccc(C[n+]2ccccc2)c2ccccc21	?	28µM*	-14	i	18µM*	-53*
COC(=O)C1=C(C)N(C)C(=O)NC1c1cc2c(cc1[N+](=O)[O-])OCO2 (stereo unspecified)	?	-5%	-2	i	-5%	1
Cc1[nH]c2ccccc2c1/C=C(\C#N)S(=O)(=O)c1ccccc1	-3%	-4%	1	i	8%	nt
Cc1cc(C)c(C#N)c(SCc2ccc(F)cc2)n1	-8%	-7%	0	i	23%	-5
O=C(Nc1ncc2c(n1)-c1ccccc1CC2)c1cccc(Cl)c1	-2%	3.2µM*	3	-8%	-1%	-6
O=C(CNc1ccc2ccccc2c1)N/N=C/c1ccc([N+](=O)[O-])o1	-8%	1%	-1	8%	4%	11
C/C(=C\C(=O)c1cccnc1)Nc1ccc(O)cc1	-3%	-4%	-61*	i	-2%	nt
N#C/C(=C\c1ccc(O)c([N+](=O)[O-])c1)c1nc2ccccc2s1	-12%	-15%	-7	-21%	31%	-26
Cc1cccc(Nc2n[nH]c(=S)s2)c1C	-1%	22µM*	1	-2%	3%	nt
O=C(COC(=O)c1ccc(Cl)nc1)NCCC1=CCCCC1	-5%	-6%	0	3%	2%	-9
CC(C)n1c(/C=C/[C@@H](O)C[C@@H](O)CC(=O)O)c(-c2ccc(F)cc2)c2ccccc21	7%	-8%	-1	-7%	nt	3
CC(=O)c1c(CC(=O)O)[nH]n(-c2nc3ccccc3s2)c1=O	?	-18%	?	-13%	45%	nt
NC(=O)CSc1nnnn1-c1ccccc1Cl	-10%	-11%	-5	-5%	-1%	7
O=C(O)c1cc([N+](=O)[O-])cc2c1nnn2O	-3%	0%	-22	-24%	7%	-67*
O=C(COc1ccccc1/C=C\c1[nH]c(=O)[nH]c(=O)c1[N+](=O)[O-])Nc1ccccc1	4%	-11%	?	4%	5%	-69*
CCOc1ccc(NC(=S)NNC(=S)Nc2cccc(C(F)(F)F)c2)cc1	-2%	?	-1	-2%	9%	-18
CCOC1=C/C(=C/c2c(N)n3nc(S(=O)(=O)CC)sc3nc2=O)C=CC1=O	88%	-9%	-1	-9%	6%	-56*
COc1ccccc1/C=C1\SC(=S)N(NS(=O)(=O)c2ccc(C)cc2)C1=O	?	20%	-11	-5%	nt	?

Compound activity as filed in PubChem BioAssay.
